Test results taken from PubChem BioAssay (Tox21).
Results filed as inconclusive are left out. The source made the active and inactive calls. Unless noted, calls follow the shape of the dose curve; as a rule, active = well fitted curve in the direction sought with a large enough effect in the repeat runs; inconclusive = weak or mixed curves; inactive = no such curve, though single readings can be large; an effect the other way counts as inactive or inconclusive.
% is scaled to controls: 0 for no effect and ±100 for the full control effect.

Biological target: Estrogen receptor (Homo sapiens) (UniProt P03372)
Sequence (P03372 whole entry, looked up): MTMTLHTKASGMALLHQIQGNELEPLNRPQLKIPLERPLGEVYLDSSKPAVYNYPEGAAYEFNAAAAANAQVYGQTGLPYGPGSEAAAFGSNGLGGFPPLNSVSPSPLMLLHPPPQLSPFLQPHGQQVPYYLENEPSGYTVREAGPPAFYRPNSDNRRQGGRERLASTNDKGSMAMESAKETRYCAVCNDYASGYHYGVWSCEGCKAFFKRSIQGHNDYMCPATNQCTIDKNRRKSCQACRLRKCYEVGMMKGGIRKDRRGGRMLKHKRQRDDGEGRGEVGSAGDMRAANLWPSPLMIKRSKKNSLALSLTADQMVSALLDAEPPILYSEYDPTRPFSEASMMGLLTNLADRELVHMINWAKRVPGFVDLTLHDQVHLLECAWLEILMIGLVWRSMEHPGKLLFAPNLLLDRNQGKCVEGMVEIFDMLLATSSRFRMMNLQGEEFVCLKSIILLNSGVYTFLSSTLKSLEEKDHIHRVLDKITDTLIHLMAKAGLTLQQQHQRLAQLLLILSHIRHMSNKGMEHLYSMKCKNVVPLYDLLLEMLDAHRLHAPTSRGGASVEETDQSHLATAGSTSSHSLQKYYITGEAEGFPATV
Assay: qHTS assay to identify small molecule antagonists of the estrogen receptor alpha (ER-alpha) signaling pathway using the BG1 cell line in the presence of 0.1 nM 17-beta-estradiol (AID 1259244); also: nearly all actives have a fitted effect of over 50% in size
Settings: VM7Luc4E2 (BG1) ERE-luciferase, antagonist mode, 0.1 nM E2, 22 h; series mostly up to 92.4 µM; activity change, negative = inhibition: at the top concentration
In short: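 Luciferase signal from VM7Luc4E2 ERE-reporter cells, co-dosed with test compound and 0.1 nM final 17beta-estradiol for 22 h, read with ONE-Glo.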
In the case of `CC(C)C/C=C(\C=O)c1ccccc1`, the “activity change, negative = inhibition” value was 7% (inactive). With `CC(C)=CCC[C@H](C)CCO` the “activity change, negative = inhibition” value was 0.177% (inactive). In the case of `Cc1ccc(NC=O)c(C)c1`, the “activity change, negative = inhibition” value was -16% (inactive). For `NC(=O)c1cc[n+](CC2=C(C(=O)[O-])N3C(=O)[C@@H](NC(=O)Cc4cccs4)[C@H]3SC2)cc1`, the “activity change, negative = inhibition” value was -0.25% [at 42.5 µM] (inactive). In the case of `CCC(C(=O)O)c1ccc(N2Cc3ccccc3C2=O)cc1` (stereo not given), the “activity change, negative = inhibition” value was 36.1% [at 42.5 µM] (inactive).

Tested on: not listed separately
Assay: qHTS assay to identify small molecule phospholipidosis (PLD) inducers (AID 1259344; active = well fitted curve in the direction sought with a large enough effect; an effect the other way counts as inactive or inconclusive)
Settings: HepG2 phospholipidosis, LipidTOX Red imaging, 24 h; series mostly up to 38.3 µM; PLD induction: at the top concentration
In short: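 Read-out is LipidTOX Red fluorescence (ex 595/em 615) imaged in HepG2 cells after 24 h compound exposure at 37 C, with Hoechst nuclear counterstain (ex 352/em 461) allowing per-cell normalisation.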
With `CC[C@H](NC(C)C)[C@H](O)c1ccc(O)c2[nH]c(=O)ccc12` the “PLD induction” value was -0.554% (inactive). For `COc1cc(CNC(=O)CCCC/C=C/C(C)C)ccc1O`, the “PLD induction” value was 0.887% (inactive). In the case of `C/C=C1\[C@H]2C=C(C)C[C@]1(N)c1ccc(=O)[nH]c1C2`, the “PLD induction” value was 1.59% (inactive). With `Nc1ccc(C(=O)Oc2ccccc2)c(O)c1` the “PLD induction” value was -1.38% (inactive). With `C/C(=C(\CCO)SS/C(CCO)=C(\C)N(C=O)Cc1cnc(C)nc1N)N(C=O)Cc1cnc(C)nc1N` the “PLD induction” value was -0.0149% (inactive). For `CC1(COc2ccc(CC3SC(=O)NC3=O)cc2)CCCCC1` (stereo not given), the “PLD induction” value was 3.78% (inactive). For `CC(=O)Oc1cccc2c1C(=O)c1c(OC(C)=O)cc(C(=O)O)cc1C2=O`, the “PLD induction” value was 0.185% (inactive). In the case of `CC1=C(C)C(=O)C(C(CCCCCC(=O)O)c2ccccc2)=C(C)C1=O` (stereo not given), the “PLD induction” value was -0.958% (inactive). With `CCC1=C(C)CN(C(=O)NCCc2ccc(S(=O)(=O)NC(=O)NC3CCC(C)CC3)cc2)C1=O` (stereo not given) the “PLD induction” value was 0.0088% (inactive). For `O=C1c2ccccc2C(=O)c2c1ccc(O)c2O`, the “PLD induction” value was 0.296% (inactive). In the case of `NC(=O)c1cc[n+](CC2=C(C(=O)[O-])N3C(=O)[C@@H](NC(=O)Cc4cccs4)[C@H]3SC2)cc1`, the “PLD induction” value was 2.27% [at 15.5 µM] (inactive).

Tested on: not listed separately
Assay: qHTS assay to identify small molecule HDAC inhibitors (AID 1259364); also: potency is read from the fitted curve at half-maximal effect;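 also: wild-type HCT-116 cells with endogenous class I/II HDAC activity; nearly all actives have a fitted effect of over 45% in size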; as to activity change, negative = inhibition: top concentration of the series differs between compounds
Settings: HCT-116 HDAC-Glo I/II luminescence, 2 h; series mostly up to 92.4 µM; activity change, negative = inhibition: at the top concentration
In short: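 HCT-116 wt cells, 1,500/well, overnight attach. Compounds (DMSO) 2 h, 37 °C. HDAC-Glo I/II, 30 min RT. Luminescence.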
For `CCCC(=O)OCc1ccccc1`, the “activity change, negative = inhibition” value was 1.28% (inactive). With `CCCCCCCCC(=O)OCC(C)OC(=O)CCCCCCCC` (stereo not given) the “activity change, negative = inhibition” value was 6.12% (inactive). In the case of `CC[C@H](NC(C)C)[C@H](O)c1ccc(O)c2[nH]c(=O)ccc12`, the “activity change, negative = inhibition” value was 13.8% [at 42.5 µM] (inactive). With `O=C(O)c1ccncc1` the “activity change, negative = inhibition” value was -4.52% (inactive). For `CCCCCCCCOCCCN`, the “activity change, negative = inhibition” value was -5.69% (inactive). With `COc1cc(CNC(=O)CCCC/C=C/C(C)C)ccc1O` the “activity change, negative = inhibition” value was 8.77% (inactive). For `C[C@H]1C[C@H]2[C@@H]3CCC4=CC(=O)C=C[C@]4(C)[C@@]3(F)[C@@H](O)C[C@]2(C)[C@@]1(O)C(=O)COP(=O)(O)O`, the “activity change, negative = inhibition” value was 1.28% (inactive). With `CC(C)(C)N` the “activity change, negative = inhibition” value was 13.6% (inactive). With `CNc1ccccc1` the “activity change, negative = inhibition” value was 0.722% (inactive). With `C=Cc1ccc(C=C)cc1` the “activity change, negative = inhibition” value was 1.27% (inactive). With `C/C=C1\[C@H]2C=C(C)C[C@]1(N)c1ccc(=O)[nH]c1C2` the “activity change, negative = inhibition” value was -0.11% [at 42.5 µM] (inactive). With `O=C1OC(=O)C2CC=CCC12` (stereo not given) the “activity change, negative = inhibition” value was 2.27% (inactive). With `CC1(C)C(=O)NC(=O)N1CO` the “activity change, negative = inhibition” value was -0.462% (inactive). For `COC(=O)/C=C/C(C)=C\C=C\C(C)=C\C=C\C=C(C)\C=C\C=C(C)\C=C\C(=O)O`, the Potency was 24.3 µM (active). For `O=c1[nH]nc(-c2ccc([N+](=O)[O-])o2)o1`, the “activity change, negative = inhibition” value was -8.78% (inactive). With `C/C(=C(\CCO)SS/C(CCO)=C(\C)N(C=O)Cc1cnc(C)nc1N)N(C=O)Cc1cnc(C)nc1N` the “activity change, negative = inhibition” value was -1.8% [at 42.5 µM] (inactive). For `O=[N+]([O-])c1cccc(I)c1`, the “activity change, negative = inhibition” value was 0.227% (inactive). In the case of `CC(=O)Nc1ccccc1O`, the “activity change, negative = inhibition” value was 1.62% (inactive). With `CC1(COc2ccc(CC3SC(=O)NC3=O)cc2)CCCCC1` (stereo not given) the “activity change, negative = inhibition” value was -0.859% [at 42.5 µM] (inactive). With `CC(=O)c1ccc(Cl)c(Cl)c1Cl` the “activity change, negative = inhibition” value was 1.22% (inactive). With `CC(=O)Oc1cccc2c1C(=O)c1c(OC(C)=O)cc(C(=O)O)cc1C2=O` the “activity change, negative = inhibition” value was -20.5% [at 42.5 µM] (inactive). For `CC1=C(C)C(=O)C(C(CCCCCC(=O)O)c2ccccc2)=C(C)C1=O` (stereo not given), the “activity change, negative = inhibition” value was 1.25% [at 42.5 µM] (inactive). For `CO[C@@H]1COCC[C@@H]1N[C@@H]1CC[C@@](C(=O)N2CCc3ncc(C(F)(F)F)cc3C2)(C(C)C)C1`, the “activity change, negative = inhibition” value was 0.156% (inactive). With `N#CCCCC(C#N)CCC#N` (stereo not given) the “activity change, negative = inhibition” value was -11% (inactive). For `C(/C=C/C=C/Nc1ccccc1)=Nc1ccccc1`, the “activity change, negative = inhibition” value was 6.27% (inactive). With `CCC(C)C1N=C(C)C(C)S1` (stereo not given) the “activity change, negative = inhibition” value was 4.29% (inactive). For `Cc1cc(C)n(CO)n1`, the “activity change, negative = inhibition” value was 1.93% (inactive). With `CCOc1ccccc1O` the “activity change, negative = inhibition” value was -2.3% (inactive). In the case of `CCC1=C(C)CN(C(=O)NCCc2ccc(S(=O)(=O)NC(=O)NC3CCC(C)CC3)cc2)C1=O` (stereo not given), the “activity change, negative = inhibition” value was -6.05% [at 42.5 µM] (inactive). With `O=C1c2ccccc2C(=O)c2c1ccc(O)c2O` the Potency was 29.8 µM (active). With `CC(C)C/C=C(\C=O)c1ccccc1` the “activity change, negative = inhibition” value was 5.58% (inactive). In the case of `CC(C)=CCC[C@H](C)CCO`, the “activity change, negative = inhibition” value was 3.57% (inactive). In the case of `Cc1ccc(NC=O)c(C)c1`, the “activity change, negative = inhibition” value was 0.524% (inactive). In the case of `NC(=O)c1cc[n+](CC2=C(C(=O)[O-])N3C(=O)[C@@H](NC(=O)Cc4cccs4)[C@H]3SC2)cc1`, the “activity change, negative = inhibition” value was -5.69% [at 42.5 µM] (inactive). With `[O-][n+]1ccc(Cl)cc1` the “activity change, negative = inhibition” value was -0.429% (inactive). With `COc1ccc(/C=C/S(=O)(=O)NC(=O)c2ccc(C)cc2Cl)cc1` the “activity change, negative = inhibition” value was -2.32% (inactive). In the case of `CCC(C(=O)O)c1ccc(N2Cc3ccccc3C2=O)cc1` (stereo not given), the Potency was 2.66 µM (active).

Tested on: not listed separately
Assay: qHTS assay to identify small molecule HDAC inhibitors - cell viability counter screen (AID 1259365); also: nearly all actives have a fitted effect of over 50% in size
Settings: HCT-116 viability, CellTiter-Glo ATP luminescence, 2 h; series mostly up to 92.4 µM; activity change, negative = cytotoxicity: at the top concentration
In short: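 HCT-116 (wild type), 1,500 cells/well, overnight 37C/5% CO2; compound in DMSO 2hr; CellTiter-Glo 30min RT; luminescence read.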
For `CCCC(=O)OCc1ccccc1`, the “activity change, negative = cytotoxicity” value was -1.63% (inactive). In the case of `CC[C@H](NC(C)C)[C@H](O)c1ccc(O)c2[nH]c(=O)ccc12`, the “activity change, negative = cytotoxicity” value was -2.89% [at 42.5 µM] (inactive). In the case of `O=C(O)c1ccncc1`, the “activity change, negative = cytotoxicity” value was 11.7% (inactive). In the case of `COc1cc(CNC(=O)CCCC/C=C/C(C)C)ccc1O`, the “activity change, negative = cytotoxicity” value was 3.61% (inactive). For `C[C@H]1C[C@H]2[C@@H]3CCC4=CC(=O)C=C[C@]4(C)[C@@]3(F)[C@@H](O)C[C@]2(C)[C@@]1(O)C(=O)COP(=O)(O)O`, the “activity change, negative = cytotoxicity” value was 1.02% (inactive). In the case of `CC(C)(C)N`, the “activity change, negative = cytotoxicity” value was 4.9% (inactive). For `CNc1ccccc1`, the “activity change, negative = cytotoxicity” value was 2.17% (inactive). In the case of `C=Cc1ccc(C=C)cc1`, the “activity change, negative = cytotoxicity” value was -0.168% (inactive). For `C/C=C1\[C@H]2C=C(C)C[C@]1(N)c1ccc(=O)[nH]c1C2`, the “activity change, negative = cytotoxicity” value was 1.24% [at 42.5 µM] (inactive). In the case of `O=C1OC(=O)C2CC=CCC12` (stereo not given), the “activity change, negative = cytotoxicity” value was -0.619% (inactive). With `CC1(C)C(=O)NC(=O)N1CO` the “activity change, negative = cytotoxicity” value was 0.0801% (inactive). With `Nc1ccc(C(=O)Oc2ccccc2)c(O)c1` the “activity change, negative = cytotoxicity” value was 3.91% [at 42.5 µM] (inactive). In the case of `COC(=O)/C=C/C(C)=C\C=C\C(C)=C\C=C\C=C(C)\C=C\C=C(C)\C=C\C(=O)O`, the “activity change, negative = cytotoxicity” value was 2.33% (inactive). With `O=c1[nH]nc(-c2ccc([N+](=O)[O-])o2)o1` the “activity change, negative = cytotoxicity” value was 9.25% (inactive). For `C/C(=C(\CCO)SS/C(CCO)=C(\C)N(C=O)Cc1cnc(C)nc1N)N(C=O)Cc1cnc(C)nc1N`, the “activity change, negative = cytotoxicity” value was 1.74% [at 42.5 µM] (inactive). With `O=[N+]([O-])c1cccc(I)c1` the “activity change, negative = cytotoxicity” value was -1.32% (inactive). In the case of `CC(=O)Nc1ccccc1O`, the “activity change, negative = cytotoxicity” value was 0.0968% (inactive). For `CC1(COc2ccc(CC3SC(=O)NC3=O)cc2)CCCCC1` (stereo not given), the “activity change, negative = cytotoxicity” value was -6.36% [at 42.5 µM] (inactive). With `CC(=O)Oc1cccc2c1C(=O)c1c(OC(C)=O)cc(C(=O)O)cc1C2=O` the “activity change, negative = cytotoxicity” value was 1.98% [at 42.5 µM] (inactive). For `CO[C@@H]1COCC[C@@H]1N[C@@H]1CC[C@@](C(=O)N2CCc3ncc(C(F)(F)F)cc3C2)(C(C)C)C1`, the “activity change, negative = cytotoxicity” value was 0.512% (inactive). In the case of `O=C(NC1CCN(CCc2c[nH]c3ccccc23)CC1)c1ccccc1`, the “activity change, negative = cytotoxicity” value was 0.595% [at 42.5 µM] (inactive). With `N#CCCCC(C#N)CCC#N` (stereo not given) the “activity change, negative = cytotoxicity” value was 3.43% (inactive). For `C(/C=C/C=C/Nc1ccccc1)=Nc1ccccc1`, the “activity change, negative = cytotoxicity” value was 1.58% (inactive). With `CCC(C)C1N=C(C)C(C)S1` (stereo not given) the “activity change, negative = cytotoxicity” value was -0.741% (inactive). For `Cc1cc(C)n(CO)n1`, the “activity change, negative = cytotoxicity” value was 3.17% (inactive). With `O=C1c2ccccc2C(=O)c2c1ccc(O)c2O` the “activity change, negative = cytotoxicity” value was -7.07% [at 42.5 µM] (inactive). With `CC(C)=CCC[C@H](C)CCO` the “activity change, negative = cytotoxicity” value was -4.17% (inactive). In the case of `Cc1ccc(NC=O)c(C)c1`, the “activity change, negative = cytotoxicity” value was -0.257% (inactive). For `NC(=O)c1cc[n+](CC2=C(C(=O)[O-])N3C(=O)[C@@H](NC(=O)Cc4cccs4)[C@H]3SC2)cc1`, the “activity change, negative = cytotoxicity” value was 3.51% [at 42.5 µM] (inactive). With `[O-][n+]1ccc(Cl)cc1` the “activity change, negative = cytotoxicity” value was 2.96% (inactive). In the case of `COc1ccc(/C=C/S(=O)(=O)NC(=O)c2ccc(C)cc2Cl)cc1`, the “activity change, negative = cytotoxicity” value was 1.07% (inactive). For `CCC(C(=O)O)c1ccc(N2Cc3ccccc3C2=O)cc1` (stereo not given), the “activity change, negative = cytotoxicity” value was -8.22% [at 42.5 µM] (inactive).
